SMILES strings stand for the structures. Out of some 190,000 compounds screened, about 810 (0.43%) were called active. The full list was thinned out, with actives kept by preference. Unmarked numbers belong to inactive results. No stated cut-off is given here; in the data, active means inhibition above about 50%; inactive means the rest.

As a reminder, the inhibition is the relative decrease from the control value, in per cent.

Sequence of Mannose-6-phosphate isomerase (Homo sapiens) (P34949 whole entry, looked up): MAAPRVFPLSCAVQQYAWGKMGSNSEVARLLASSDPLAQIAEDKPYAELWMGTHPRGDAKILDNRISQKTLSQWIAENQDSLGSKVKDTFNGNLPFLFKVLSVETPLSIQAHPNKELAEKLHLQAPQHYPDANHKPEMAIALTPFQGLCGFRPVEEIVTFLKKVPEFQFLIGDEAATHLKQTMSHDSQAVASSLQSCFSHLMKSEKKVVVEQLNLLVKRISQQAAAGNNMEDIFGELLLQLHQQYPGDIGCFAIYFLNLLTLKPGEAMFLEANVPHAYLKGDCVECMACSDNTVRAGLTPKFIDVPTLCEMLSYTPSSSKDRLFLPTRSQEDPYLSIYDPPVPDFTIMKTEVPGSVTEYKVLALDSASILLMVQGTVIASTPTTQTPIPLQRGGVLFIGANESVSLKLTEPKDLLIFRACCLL

This assay addresses Mannose-6-phosphate isomerase (Homo sapiens) (UniProt P34949). As to the kind of experiment: MPI enzyme activity inhibition – biochemical, fluorescence intensity, coupled assay, primary screen (AID 1209).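 Further: plate controls were DMSO vehicle for no effect and wells lacking substrate for full effect.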 The settings on record: purified PMI enzyme, at 20 µM, hits give high values.
With `O=C(NCCO)C1CCN(S(=O)(=O)c2ccc(F)cc2)CC1`, the inhibition is 10.2%.
With `O=[N+]([O-])c1ccc2c(c1)ncn2-c1ccccc1`, the inhibition is -3.3%.
Consider `O=C(O)CCC(=O)NNC(=O)CCC(=O)Nc1ccccc1`, for which the inhibition is 13.6%.
The figure for `Cc1ccc(S(=O)(=O)N2CCC(C(=O)N[C@H](C(=O)NCc3ccco3)C(C)C)CC2)cc1` is -3.1%; for `O=C(CSc1nc2c(sc3ccccc32)c(=O)n1CCCN1CCCC1)NCC1CCCO1` (configuration not stated) it is -1%.
In the case of `O=c1c2c([N+](=O)[O-])cc([N+](=O)[O-])cc2sn1-c1ccc(Br)cc1`, the inhibition is 109% (active).
On to `CCOC(=O)C1CCN(C(=O)c2c(-c3c(Cl)cccc3Cl)noc2C)CC1`, for which the inhibition was 9.4%.
The figure for `CCN(CC)c1ccc(NC(=O)COc2ccccc2C#N)cc1S(=O)(=O)Nc1ccccc1OC` is -5.1%.
As to `Cc1c(Cl)cccc1NC(=S)NN`, the inhibition is 5.2%.
The figure for `CCc1ccc(S(=O)(=O)/N=C2\C=CC(=O)c3ccccc32)cc1` is 6.9%.
For the compound `C=CCOc1cccc(CNc2ccc3[nH]c(=O)[nH]c3c2)c1`, the inhibition was 17.8%.
In the case of `COc1ccc(-c2nc(CN3CCC(c4ccccc4)CC3)c(C)o2)cc1OC` it was 12.5%; in that of `Cc1ccc(NC(=O)Nc2c(C)n(C)n(-c3ccccc3)c2=O)cc1C`, -4%.
The figure for `COC(=O)c1ccc(OC)cc1OCC(=O)N1CCN(c2ccc(F)cc2)CC1` is 13.1%; for `COc1ccc(C)cc1NC(=O)CSc1nnc(-c2ccco2)n1N` it is 10.6%.
The figure for `COc1ccc(OCC(=O)Nc2ncc3c(n2)CC(C)(C)CC3=O)cc1` is 7.1%; for `CC(C)[C@H]1CN=C2N(CCNC(=O)CCC3CCCCC3)[C@H](Cc3ccc(O)cc3)CN21` it is 65.2% (active).
Consider `CC[n+]1c(/C=C/C=C/N(C(C)=O)c2ccccc2)sc2cc(OC)ccc21`, for which the inhibition was -17.8%.
The figure for `N#Cc1ccccc1-n1c(N)c(C(=O)N2CCCC2)sc1=S` is 71% (active); for `COCCN=c1scc(-c2cccs2)n1/N=C(\C)c1ccco1` it is -16.8%; for `CCOC(=O)C1=C(C)N(C)C(=O)NC1c1cc2c(cc1[N+](=O)[O-])OCO2` (configuration not stated) it is 35.3%.
`COC(=O)C1=C(C)N(Cc2ccco2)C(=O)/C1=C\c1ccc(N(C)C)cc1`: the inhibition is 63.9% (active).
In the case of `N#CC(c1ccc(F)cc1)c1ccc(C(=O)c2ccc(F)cc2)cc1` (configuration not stated) it was 5.1%; in that of `CC(C)C(=O)NCCc1nc2ccccc2n1CCOc1ccccc1`, -1.6%.
The figure for `CCC1S/C(=N/C(=O)NC2CCCCC2)NC1=O` (configuration not stated) is -8.6%.
In the case of `O=C(/C=C/Sc1ccccc1)c1ccc(Cl)cc1` it was -10%; in that of `COc1ccc(CNC(=O)C(c2ccco2)N(C(=O)CNS(=O)(=O)c2ccccc2)c2ccccc2C)cc1` (configuration not stated), 14%.
Consider `O=c1[nH]c2ccccc2c2ccccc12`, for which the inhibition was 3.2%.
In the case of `CCn1nc(CC(=O)Nc2nnc(CC(=O)N3CCCCC3)s2)c2ccccc2c1=O` it was 4.6%; in that of `Cc1cccc(N2CC(O)(c3cccs3)[N+]3=C2CCCC3)c1` (configuration not stated), -8.7%.
The figure for `COCCN=C1Sc2nc3c(C)cccc3cc2CN1Cc1ccco1` is 51% (active); for `CCOCCCNC(=O)CCC(=O)NNc1nc2ccccc2c2nc(C)nn12` it is 57.5% (active).
In the case of `COc1ccc(N=c2sc3ccccc3n2C)cc1`, the inhibition is 5.6%.
With `COc1cc(C2CC(=O)N3CN(Cc4ccco4)CSC3=C2C#N)ccc1OCc1ccccc1` (configuration not stated), the inhibition was 50% (active).
The figure for `Nc1nnc(SCCOc2ccccc2)s1` is 1.7%; for `Cc1nn(Cc2cccc(C(=O)N3N=C(C(F)F)CC3(O)C(F)F)c2)c(C)c1[N+](=O)[O-]` (configuration not stated) it is -1.8%; for `O=C(/C(=N/N=C/c1ccc(O)c(O)c1O)c1ccccc1)c1ccccc1` it is 55.5% (active).
On to `Cn1cnnc1SCc1nc(N)nc(Nc2ccccc2)n1`, for which the inhibition was 0.3%.
On to `CCCCn1c(SCC(=O)OCC)nc2c1c(=O)[nH]c(=O)n2C`, for which the inhibition was 3.6%.
The figure for `O=C(NCc1cn2ccccc2n1)c1ccccc1` is -15.8%.
In the case of `COC(=O)C(C(C)=O)C1=C/C(=N\S(=O)(=O)c2ccc(C)cc2)c2ccccc2C1=O` (configuration not stated) it was 22.1%; in that of `O=C(Cc1ccccc1F)OCC(=O)N1CCN(C(=O)c2ccco2)CC1`, -7.8%; in that of `Cc1nn(-c2ccccn2)c2c1C(=O)C(Br)CC2` (configuration not stated), 72% (active).
In the case of `O=C(CN1CCN(Cc2ccccc2)CC1)Nc1ccc(-n2cnnn2)cc1` it was -1.5%.
For the compound `COC(=O)c1ccccc1NC(=S)N1CCN(c2ccccn2)CC1`, the inhibition was 7.2%.
Regarding `CN(C)c1ccc(/C=N/NC(=S)NCc2ccco2)cc1`, the inhibition was -8%.
The figure for `CCN(CC)S(=O)(=O)c1ccc(NC2c3ccccc3C(=O)N2CCN2CCOCC2)cc1` (configuration not stated) is 18.5%; for `O=C(CCc1cnccn1)NC1CCCc2c1cnn2-c1ccc(F)cc1F` (configuration not stated) it is 6.3%.
Turning to `O=c1c2cc(Br)ccc2nc(-c2ccc([N+](=O)[O-])cc2)n1O`, the inhibition is -3.6%.
In the case of `O=C(Nc1ccc(N=Nc2ccccc2)cc1)c1ccc(Cl)cc1Cl` it was 57.5% (active).
In the case of `O=C1/C(=C\c2ccco2)SC(=S)N1c1ccccc1` it was 22.8%; in that of `CCOc1ccccc1NC(=O)C1CCN(S(=O)(=O)c2c(C)noc2C)CC1`, 5.5%.
With `COc1ccc(CC(NC(C)=O)C(=O)NC2CCN(C(=O)NCc3ccccc3)CC2)cc1OC` (configuration not stated), the inhibition is -4.4%.
On to `COc1cccc(CNc2ccc(S(N)(=O)=O)cc2)c1OC`, for which the inhibition is 6.1%.
In the case of `C/C(CC(=O)N1CCN(C=O)CC1)=N\NC(=O)c1ccc(Cl)cc1` it was -0.6%.
Consider `COc1ccccc1C(=O)Nc1ccc(N2CCCCC2)cc1`, for which the inhibition was -4.3%.
In the case of `CCCCS(=O)(=O)Nc1ccc2cn[nH]c2c1` it was 10%; in that of `Cc1cccc(NC(=O)C(=O)NCCc2c[nH]c3ccccc23)c1C`, 12.5%.
In the case of `CCOC(=O)C(C)n1cnc2c(nnn2-c2cccc(Cl)c2)c1=O` (configuration not stated) it was -9.6%.
Consider `Cc1ccc(C(C)(C)C)cc1S(=O)(=O)NC(=O)c1ccccc1`, for which the inhibition is -10.8%.
In the case of `O=C(CCN1CCOCC1)c1ccccc1` it was -1.6%; in that of `NS(=O)(=O)c1ccc(CCNC(=O)C2CCC(CNS(=O)(=O)c3ccc(Br)s3)CC2)cc1` (configuration not stated), 4.5%; in that of `CCc1ccc(NC(=S)/N=C(\N)Nc2nc(C)c3cc(CC)ccc3n2)cc1`, 11.4%.
The figure for `CC1(C)c2ssc(=S)c2-c2ccccc2N1C(=O)CSC1=NCCS1` is 14.3%.
In the case of `O=C(CN1CCCC1)Nc1cc(F)ccc1F` it was -1.6%; in that of `COc1cc(/C=N/Nc2ccc(C(F)(F)F)cn2)ccc1O`, 7.1%; in that of `CC1(C)CC(=S)Nc2ccccc2S1`, 41.8%.
In the case of `CC1CCN(C(=O)CCc2nnc(-c3ccccc3)o2)CC1`, the inhibition is 1.6%.
In the case of `COc1ccc(-c2cc(=O)c3cc(OC)ccc3o2)cc1` it was -5%.
Regarding `O=C(CSc1nc2cc(S(=O)(=O)N3CCOCC3)ccc2o1)Nc1c(F)cccc1F`, the inhibition is 31.9%.
The figure for `S=C(Nc1cccc(Cl)c1)Nc1cccc2cnccc12` is 57.2% (active); for `O=C1NC(=O)/C(=C/c2ccc(O)cc2)S1` it is -8.7%; for `Cc1ccc(P(=O)(CO)c2ccc(C)cc2)cc1` it is -12%.
As to `CN(C)C(=O)c1nc2ccccc2s1`, the inhibition was 4.6%.
With `COC(=O)[C@@]1(Cc2ccc(F)cc2)[C@H]2c3cc(C(=O)N4CCCC4)n(CCO)c3C[C@H]2CN1C(=O)c1ccccc1`, the inhibition was 1.6%.
For the compound `CC1(C)CC(N2CCCC2)=CC(=[N+]2CCCCCC2)C1`, the inhibition is 62.8% (active).
The figure for `COCC(=O)Nc1nc2ccc(C)cc2s1` is 4.3%.
On to `C=CCc1ccccc1OCCOc1ccc([N+](=O)[O-])cc1/C=N/NC(N)=O`, for which the inhibition was 3.8%.
As to `COc1ccccc1OCc1nc(-c2cccc([N+](=O)[O-])c2)no1`, the inhibition is 2.9%.
Turning to `CN(Cc1ccncn1)C(=O)CC1C(=O)NCCN1Cc1cccc(Oc2ccccc2)c1` (configuration not stated), the inhibition was 4.2%.
In the case of `CCOC(=O)Cc1csc(NC(=O)NC2(C(F)(F)F)Oc3ccccc3O2)n1` it was 22.4%; in that of `Oc1ccc2ccccc2c1/C=N/n1cnnc1`, 15.7%.
The figure for `COc1cccc(C=Nc2cc(C)on2)c1O` is 13.5%; for `Cc1ccc(-n2nnc3c(=O)n(Cc4ccccn4)cnc32)cc1C` it is -5.8%.
Consider `Cn1c(=O)c2c(nc(NC3CCCCC3)n2CC(=O)C23CC4CC(CC(C4)C2)C3)n(C)c1=O`, for which the inhibition was 1.2%.
In the case of `CCNC(=O)NC(=O)C(C)SCc1ccccc1C` (configuration not stated) it was -8.4%.
The figure for `Cc1nn(Cc2cccc(C(=O)NC3CCCCC3)c2)c(C)c1Cl` is 7.3%; for `Cc1ccc(C(=O)OCC(=O)Nc2sc3c(c2C#N)CCCC3)cc1NC(=O)c1ccco1` it is 1.3%; for `O=C(NC1CCCCCC1)C(=S)N1CCOCC1` it is 61.8% (active).
On to `CCOC(=O)c1c(NC(=S)Nc2ccc(Cl)cc2)sc(C)c1C`, for which the inhibition was -3.5%.
In the case of `Cc1oc2cc(O)ccc2c(=O)c1Oc1ccccc1` it was 9.2%; in that of `CC1=CC(C)(C)Nc2ccc(OC(=O)CN3C(=O)c4cccc5cccc(c45)C3=O)cc21`, 53.4% (active); in that of `COC(=O)c1c(NC(=O)c2ccco2)sc(C)c1C`, 5%.
Consider `CCOC(=O)c1nn(-c2ccc(F)cc2)c(=O)c2c(N)scc12`, for which the inhibition was 40.7%.
The figure for `COc1ccc(Cn2c(C)c(C)c(C#N)c2NC(=O)Nc2cccc(C)c2)cc1` is -1.9%.
For `COc1ccc2cc(CN(CC3CCCO3)C(=O)Nc3ccccc3OC)c(=O)[nH]c2c1` (configuration not stated), the inhibition was 3.2%.
In the case of `COc1ccc(O)c(/C=N/NC(=S)Nc2cccc(S(=O)(=O)N(C)C)c2)c1`, the inhibition was -10.9%.
In the case of `Cc1[nH]nc2c1C(c1ccco1)C(C#N)=C(N)O2` (configuration not stated) it was -18%.
The figure for `Cc1ccc(-n2c(N)c(C(=O)N3CCN(C)CC3)sc2=S)cc1` is 2.7%; for `CCOC(=O)c1cc2n(c1/N=C/N(C)C)-c1ccccc1C2=O` it is 55.7% (active); for `CCOc1cccc(CNc2ccc(O)cc2)c1OCc1ccccc1Cl` it is 28.5%.
The figure for `O=C(Nc1ccc(S(=O)(=O)Nc2ncccn2)cc1)c1ccccc1NS(=O)(=O)c1ccc(F)cc1` is 2.8%.
